Records with an inconclusive call do not appear. A call without a number means that no potency is given here. The source made the active and inactive calls. The call rests on the fitted dose curve; in most records, active means well fitted inhibition curve with a large enough effect; inconclusive means small, poorly fitted or top-dose-only effect; inactive means no such curve, though single readings can be large or run the other way.
Assay: Confirmation assay for measurement of the activity of small molecule inhibitors on Zika virus induced Caspase-3 activity in human astrocytes
Conditions: ZIKV-induced caspase-3/7 luminescence, 6 h; series mostly up to 46.1 µM
Description: National Center for Advancing Translational Sciences [NCATS] Johns Hopkins University School of Medicine Florida State University Assay Overview: Increase in the Caspase-3 activity indicates an activation of apoptosis cell death pathway caused by Zika virus infection in certain types of neuronal cells including human neural progenitor cells (hNPCs), astrocytes, and astrocytoma cell line (SNB-19). This cell-based caspase-3 activity assay measures the increased caspase-3 activity in the human astrocytes after a 6-hour Zika virus infection with a luminescence readout. A decrease in the luminescence signal in this assay by small molecule treatment indicates an inhibitory effect of that small molecule on the Zika virus induced caspase-3 activity that may correlate with its effect on reduction of Zika virus caused cell death.
Assay Protocol Summary: The medium for astrocytes contains AM basal medium (ScienCell, Cat.# 1801), AGS (ScienCell, Cat.# 1801), 10% FBS, and 1% Pen/Strep. A Caspase-Glo 3/7 assay kit (catalog number G8092; Promega, Madison, WI) was used to detect caspase-3 activity induced by Zika virus infection in human cells. The reagent mixture was reconstituted as described in the protocol from the manufacturer. Polystyrene tissue culture treated and PDL coated white plates were obtained from Greiner Bio-One (Monroe, NC). Cells were seeded in 384- or 1536-well assay plates and cultured at 37 C with 5% CO2 for 16 to 20 hours. The typical cell seeding density in the 1536-well plate assay is 350 cells/well in 3 ul medium for astrocytes in tissue culture treated plates. Compounds were added to cells and incubated for one hour before addition of ZIKV solution to cells (2 FFU/cell). After incubation at 37 C with 5% CO2 for 6 hours, the reagent mixture of Caspase-Glo 3/7 assay kit was added to each well, followed by incubation at room temperature for 30 minutes. The luminescence intensity of the assay plates was measured using a ViewLux plate reader (PerkinElmer). Data were normalized by using the cell-containing wells without ZIKV as a negative control (0% induction of caspase 3/7 activity) and wells containing ZIKV infected cells (Caspase-3 activity induced) as a positive control (100% induction of caspase 3 activity). The percentage inhibitions of the increased Caspase-3 activity by small molecule inhibitors were then calculated.

Row | Structure (SMILES) | Potency
1 | CC(C)[C@H]1C(=O)N[C@H](CO)Cc2c[nH]c3cccc(c23)N1C | inactive
2 | Cc1ccc([N+](=O)[O-])[c]2c1[O][Hg]2 | 7.74 µM (active)
3 | O=c1c2ccccc2[se]n1-c1ccccc1 | 7.74 µM (active)
4 | CC(C)N[C@@H]1CCn2c(=O)[nH]c3cccc(c32)[C@@H]1O | inactive
5 | CC(O)CN1CCN(CC(=O)[O-])CCN(CC(=O)[O-])CCN(CC(=O)[O-])CC1.[Gd+3] (stereo not drawn) | inactive
6 | COC1(CS(=O)c2ccccc2)CCN(CCc2c[nH]c3ccc(F)cc23)CC1 (stereo not drawn) | inactive
7 | CC(C)[N+](C)(CCC(C(N)=O)(c1ccccc1)c1ccccc1)C(C)C | inactive
8 | O=C(Nc1ccc(Br)cc1)c1cc(Br)cc(Br)c1O | 6.15 µM (active)
9 | O=C1CCC[C@@H]2[C@H]3CCCN4CCC[C@@H](CN12)[C@@H]34 | inactive
10 | O=S(=O)(CC1CS1)c1ccc(Oc2ccccc2)cc1 (stereo not drawn) | inactive
11 | Oc1ccc([C@H]2CNCc3c2ccc(O)c3O)cc1O | inactive
12 | O=C1C=CC[C@@H]2[C@H]3CCCN4CCC[C@@H](CN12)[C@@H]34 | inactive
13 | COP(=S)(OC)SCN1C(=O)c2ccccc2C1=O | inactive

Reference: PubChem BioAssay AID1224858 (National Center for Advancing Translational Sciences (NCATS), 2016)
